Test results taken from the supplement of paper PMC4466140.

What was measured:
Test in all cases: SPOT peptide array binding signal intensity (averaged, normalized) (arbitrary units (background-subtracted, floor 0; scale differs between SH3 domains)); higher = stronger binding of the SH3 domain to the peptide
AgAbp1 = target: AgAbp1
How it was run: (§1)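 Four yeast species supplied the SH3 domains, which were expressed as GST fusions in E. coli BL21(DE3) and purified on glutathione Sepharose. Incubation with cellulose membranes carrying synthetic 15-mer peptides, cysteines exchanged for serines, ran overnight at 4°C at 10 μg/ml in TBS-based blocking buffer. Binding signal is reported as normalized, background-subtracted spot intensity averaged over replicates, in arbitrary units not shared between domains.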

AgBbc1 = target: AgBbc1
How it was run: as §1

AgBem1-D1 = target: AgBem1-D1
How it was run: as §1

AgBzz1-D1 = target: AgBzz1-D1
How it was run: as §1

AgBzz1-D2 = target: AgBzz1-D2
How it was run: as §1

AgCyk3 = target: AgCyk3
How it was run: as §1

AgFus1 = target: AgFus1
How it was run: as §1

AgHof1 = target: AgHof1
How it was run: as §1

AgHse1 = target: AgHse1
How it was run: as §1

AgLsb1 = target: AgLsb1
How it was run: as §1

AgLsb4 = target: AgLsb4
How it was run: as §1

AgMyo5 = target: AgMyo5
How it was run: as §1

AgNbp2 = target: AgNbp2
How it was run: as §1

AgRvs167 = target: AgRvs167
How it was run: as §1

AgSho1 = target: AgSho1
How it was run: as §1

AgSla1-D1-D2 = target: AgSla1-D1-D2
How it was run: as §1

AgSla1-D3 = target: AgSla1-D3
How it was run: as §1

CaAbp1-D1 = target: CaAbp1-D1
How it was run: as §1

CaAbp1-D2 = target: CaAbp1-D2
How it was run: as §1

CaBbc1 = target: CaBbc1
How it was run: as §1

CaBem1-D1 = target: CaBem1-D1
How it was run: as §1

CaBzz1-D1 = target: CaBzz1-D1
How it was run: as §1

CaBzz1-D2 = target: CaBzz1-D2
How it was run: as §1

CaCyk3 = target: CaCyk3
How it was run: as §1

CaFus1 = target: CaFus1
How it was run: as §1

CaHof1 = target: CaHof1
How it was run: as §1

CaHse1 = target: CaHse1
How it was run: as §1

CaLsb1 = target: CaLsb1
How it was run: as §1

CaLsb4 = target: CaLsb4
How it was run: as §1

CaMyo5 = target: CaMyo5
How it was run: as §1

CaNbp2 = target: CaNbp2
How it was run: as §1

CaRvs167 = target: CaRvs167
How it was run: as §1

CaRvs167-3 = target: CaRvs167-3
How it was run: as §1

CaSho1 = target: CaSho1
How it was run: as §1

CaSla1-D1-D2 = target: CaSla1-D1-D2
How it was run: as §1

CaSla1-D3 = target: CaSla1-D3
How it was run: as §1

ScAbp1 = target: ScAbp1
How it was run: as §1

ScBbc1 = target: ScBbc1
How it was run: as §1

ScBem1-D1 = target: ScBem1-D1
How it was run: as §1

ScBzz1-D1 = target: ScBzz1-D1
How it was run: as §1

ScBzz1-D2 = target: ScBzz1-D2
How it was run: as §1

ScCyk3 = target: ScCyk3
How it was run: as §1

ScFus1 = target: ScFus1
How it was run: as §1

ScHof1 = target: ScHof1
How it was run: as §1

ScHse1 = target: ScHse1
How it was run: as §1

ScLsb1 = target: ScLsb1
How it was run: as §1

ScLsb2 = target: ScLsb2
How it was run: as §1

ScLsb3 = target: ScLsb3
How it was run: as §1

ScLsb4 = target: ScLsb4
How it was run: as §1

ScMyo3 = target: ScMyo3
How it was run: as §1

ScMyo5 = target: ScMyo5
How it was run: as §1

ScNbp2 = target: ScNbp2
How it was run: as §1

ScPex13 = target: ScPex13
How it was run: as §1

ScRvs167 = target: ScRvs167
How it was run: as §1

ScSho1 = target: ScSho1
How it was run: as §1

ScSla1-D1-D2 = target: ScSla1-D1-D2
How it was run: as §1

ScSla1-D3 = target: ScSla1-D3
How it was run: as §1

SpAbp1-D1 = target: SpAbp1-D1
How it was run: as §1

SpBbc1 = target: SpBbc1
How it was run: as §1

SpBzz1-D1 = target: SpBzz1-D1
How it was run: as §1

SpBzz1-D2 = target: SpBzz1-D2
How it was run: as §1

SpCyk3 = target: SpCyk3
How it was run: as §1

SpHof1 = target: SpHof1
How it was run: as §1

SpHof1-2 = target: SpHof1-2
How it was run: as §1

SpHof1-3 = target: SpHof1-3
How it was run: as §1

SpHse1 = target: SpHse1
How it was run: as §1

SpLsb1 = target: SpLsb1
How it was run: as §1

SpLsb4 = target: SpLsb4
How it was run: as §1

SpMyo1 = target: SpMyo1
How it was run: as §1

SpNbp2 = target: SpNbp2
How it was run: as §1

SpPex13 = target: SpPex13
How it was run: as §1

SpRvs167 = target: SpRvs167
How it was run: as §1

SpSla1-D1-D2 = target: SpSla1-D1-D2
How it was run: as §1

SpSla1-D3 = target: SpSla1-D3
How it was run: as §1

B1: unnamed (peptide)
chain: LFMKGTPEFPKSGFS
SPOT peptide array binding signal intensity (AgAbp1): ≤ 0
SPOT peptide array binding signal intensity (AgBbc1): 12.5
SPOT peptide array binding signal intensity (AgBem1-D1): 224
SPOT peptide array binding signal intensity (AgBzz1-D1): 8.5
SPOT peptide array binding signal intensity (AgBzz1-D2): 7
SPOT peptide array binding signal intensity (AgCyk3): ≤ 0
SPOT peptide array binding signal intensity (AgFus1): 479
SPOT peptide array binding signal intensity (AgHof1): 7
SPOT peptide array binding signal intensity (AgHse1): 104
SPOT peptide array binding signal intensity (AgLsb1): ≤ 0
SPOT peptide array binding signal intensity (AgLsb4): 5
SPOT peptide array binding signal intensity (AgMyo5): 5
SPOT peptide array binding signal intensity (AgNbp2): 208
SPOT peptide array binding signal intensity (AgRvs167): 0.667
SPOT peptide array binding signal intensity (AgSho1): 248
SPOT peptide array binding signal intensity (AgSla1-D1-D2): 4
SPOT peptide array binding signal intensity (AgSla1-D3): 5
SPOT peptide array binding signal intensity (CaAbp1-D1): 291
SPOT peptide array binding signal intensity (CaAbp1-D2): 224
SPOT peptide array binding signal intensity (CaBbc1): 40.5
SPOT peptide array binding signal intensity (CaBem1-D1): 272
SPOT peptide array binding signal intensity (CaBzz1-D1): 182
SPOT peptide array binding signal intensity (CaBzz1-D2): 58.8
SPOT peptide array binding signal intensity (CaCyk3): 7.5
SPOT peptide array binding signal intensity (CaFus1): 914
SPOT peptide array binding signal intensity (CaHof1): ≤ 0
SPOT peptide array binding signal intensity (CaHse1): 113
SPOT peptide array binding signal intensity (CaLsb1): 3.5
SPOT peptide array binding signal intensity (CaLsb4): 196
SPOT peptide array binding signal intensity (CaMyo5): 40.2
SPOT peptide array binding signal intensity (CaNbp2): 611
SPOT peptide array binding signal intensity (CaRvs167): 75
SPOT peptide array binding signal intensity (CaRvs167-3): 1.5
SPOT peptide array binding signal intensity (CaSho1): 1200
SPOT peptide array binding signal intensity (CaSla1-D1-D2): 90
SPOT peptide array binding signal intensity (CaSla1-D3): 289
SPOT peptide array binding signal intensity (ScAbp1): 6.5
SPOT peptide array binding signal intensity (ScBbc1): ≤ 0
SPOT peptide array binding signal intensity (ScBem1-D1): 16
SPOT peptide array binding signal intensity (ScBzz1-D1): 20.5
SPOT peptide array binding signal intensity (ScBzz1-D2): 11.5
SPOT peptide array binding signal intensity (ScCyk3): 1
SPOT peptide array binding signal intensity (ScFus1): 738
SPOT peptide array binding signal intensity (ScHof1): ≤ 0
SPOT peptide array binding signal intensity (ScHse1): 17.5
SPOT peptide array binding signal intensity (ScLsb1): 19
SPOT peptide array binding signal intensity (ScLsb2): ≤ 0
SPOT peptide array binding signal intensity (ScLsb3): 197
SPOT peptide array binding signal intensity (ScLsb4): 92.5
SPOT peptide array binding signal intensity (ScMyo3): 21
SPOT peptide array binding signal intensity (ScMyo5): 2
SPOT peptide array binding signal intensity (ScNbp2): 212
SPOT peptide array binding signal intensity (ScPex13): 394
SPOT peptide array binding signal intensity (ScRvs167): 32
SPOT peptide array binding signal intensity (ScSho1): 658
SPOT peptide array binding signal intensity (ScSla1-D1-D2): 176
SPOT peptide array binding signal intensity (ScSla1-D3): 490
SPOT peptide array binding signal intensity (SpAbp1-D1): 52.5
SPOT peptide array binding signal intensity (SpBbc1): ≤ 0
SPOT peptide array binding signal intensity (SpBzz1-D1): 140
SPOT peptide array binding signal intensity (SpBzz1-D2): 16.5
SPOT peptide array binding signal intensity (SpCyk3): ≤ 0
SPOT peptide array binding signal intensity (SpHof1): 19
SPOT peptide array binding signal intensity (SpHof1-2): 18.8
SPOT peptide array binding signal intensity (SpHof1-3): 78
SPOT peptide array binding signal intensity (SpHse1): 335
SPOT peptide array binding signal intensity (SpLsb1): ≤ 0
SPOT peptide array binding signal intensity (SpLsb4): 629
SPOT peptide array binding signal intensity (SpMyo1): 22.8
SPOT peptide array binding signal intensity (SpNbp2): 100
SPOT peptide array binding signal intensity (SpPex13): 28
SPOT peptide array binding signal intensity (SpRvs167): 30.8
SPOT peptide array binding signal intensity (SpSla1-D1-D2): 8
SPOT peptide array binding signal intensity (SpSla1-D3): 253
